The values below come from PubChem BioAssay (NCI).

Test systems include 786-0 renal; MALME-3M melanoma; MDA-MB-231 breast; SF-268 CNS; SF-295 CNS; UACC-257 melanoma; U251 CNS; PC-3 prostate; UACC-62 melanoma; SK-MEL-2 melanoma; SN12C renal; UO-31 renal; TK-10 renal; ACHN renal; A498 renal; OVCAR-5 ovarian; OVCAR-3 ovarian; HS 578T breast; NCI/ADR-RES ovarian; BT-549 breast.
Assay in all cases: NCI-60 one-dose screen, 48 h (100 = growth as untreated, 0 = no growth, -100 = all killed)
Common to all, as to details: 10 µM

About 83,000 compounds went through this panel and 20% of them were active in at least one assay; those are over-represented in the sample as a whole.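 Method: cells in 96-well plates; compound added at one concentration; 48 h incubation; percent growth measured; values under 10 scored active.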 A number with no mark means an inactive call. Calls of active or inactive are those of the source.

In the case of `COc1cc2oc(-c3cccc(C(=O)Nc4ccc(Cl)cc4)c3)cc(=O)c2c(OCCN)c1OC`, the growth was -80.9% (active) in the assay with 786-0 renal; -67.9% (active) with MALME-3M melanoma; -86.7% (active) with MDA-MB-231 breast; -76.8% (active) in the assay on SF-268 CNS; -81.4% (active) in the assay on SF-295 CNS; -85.2% (active) in the assay on UACC-257 melanoma. The growth was -84.2% (active) in the assay with U251 CNS; -87.3% (active) in the assay with PC-3 prostate; -86.7% (active) in the assay with UACC-62 melanoma; -94.5% (active) in the assay on SK-MEL-2 melanoma; -91.1% (active) in the assay with SN12C renal; -81.1% (active) in the assay on UO-31 renal. For the same compound, the growth was -91.2% (active) in the assay on TK-10 renal; -92.5% (active) in the assay with ACHN renal; -93.9% (active) in the assay on A498 renal; -87.4% (active) with OVCAR-5 ovarian; -87.8% (active) with OVCAR-3 ovarian; -68.1% (active) in the assay on HS 578T breast. For the same compound, the growth was -74.7% (active) in the assay on NCI/ADR-RES ovarian and -88.2% (active) with BT-549 breast.

Consider `COc1ccc(OC)c(-n2cc(C#N)c(N)c2C(=O)c2ccc(Cl)cc2Cl)c1`, for which the growth is 63.4% in the assay on 786-0 renal; 50.3% in the assay with MALME-3M melanoma; 64.2% with MDA-MB-231 breast; 56.2% in the assay with SF-268 CNS; 28.4% with SF-295 CNS; 63.6% in the assay on UACC-257 melanoma. For the same compound, the growth was 24.6% in the assay with U251 CNS; 37.8% in the assay with PC-3 prostate; 30.5% in the assay with UACC-62 melanoma; -27.5% (active) with SK-MEL-2 melanoma; 48.9% with SN12C renal; 56.7% in the assay with UO-31 renal. Moreover, the growth in the assay with TK-10 renal was 78.8%; in the assay with ACHN renal, 53.3%; in the assay with A498 renal it was 28.3%; with OVCAR-5 ovarian, 74.4%; in the assay on OVCAR-3 ovarian, 23.5%; in the assay on HS 578T breast it was 38.6%. For the same compound, the values for the growth with NCI/ADR-RES ovarian and in the assay on BT-549 breast were 30.4% and 48.3%, respectively.

`CCOC(=O)C1=C(N)N(c2ccc(C)cc2)C2=C(C(=O)CC(C)(C)C2)C1c1ccccc1Br` (stereo not given): the growth was 83.9% in the assay on 786-0 renal; 109% with MALME-3M melanoma; 93.4% in the assay with MDA-MB-231 breast; 99.3% in the assay on SF-268 CNS; 90.5% in the assay with SF-295 CNS; 84.1% in the assay with UACC-257 melanoma. Besides, the growth with U251 CNS is 80.7%; with PC-3 prostate it was 32.4%; in the assay with UACC-62 melanoma it was 71.8%; with SK-MEL-2 melanoma, 85%; in the assay on SN12C renal, 85.2%; in the assay with UO-31 renal, 76%. The growth is 110% in the assay on TK-10 renal; 85.9% in the assay on ACHN renal; 108% with A498 renal; 97.5% with OVCAR-5 ovarian; 84.9% in the assay on OVCAR-3 ovarian; 99.5% in the assay on HS 578T breast. The results for the growth in the assay with NCI/ADR-RES ovarian and in the assay with BT-549 breast were 95.7% and 93.9%, respectively.

For `COc1ccc(Cn2cc(C#N)c(N)c2C(C)=O)c(OC)c1`, the growth in the assay with 786-0 renal was 102%; in the assay on MALME-3M melanoma it was 108%; in the assay with MDA-MB-231 breast it was 101%; in the assay with SF-268 CNS it was 103%; in the assay with SF-295 CNS it was 109%; with UACC-257 melanoma, 109%. Also, the growth is 105% with U251 CNS; 97.6% in the assay on PC-3 prostate; 98.1% with UACC-62 melanoma; 126% in the assay on SK-MEL-2 melanoma; 96.4% with SN12C renal; 96.4% in the assay with UO-31 renal. Besides, the growth in the assay with TK-10 renal is 113%; in the assay on ACHN renal, 101%; with A498 renal, 97.8%; in the assay on OVCAR-5 ovarian, 112%; in the assay on OVCAR-3 ovarian, 105%; in the assay on HS 578T breast it was 111%. For the same compound, the values for the growth in the assay on NCI/ADR-RES ovarian and with BT-549 breast were 102% and 107%, respectively.

Regarding `Cn1cc(-c2cc3nc(-c4c[nH]c5ccccc45)cc(N)n3n2)c2cc(Cl)ccc21`, the growth is -85.7% (active) in the assay with 786-0 renal; -90.8% (active) with MALME-3M melanoma; -69.4% (active) in the assay with MDA-MB-231 breast; -44.6% (active) in the assay on SF-268 CNS; -90.9% (active) in the assay on SF-295 CNS; -90.4% (active) in the assay with UACC-257 melanoma. Further, the growth in the assay on U251 CNS was -91.8% (active); with PC-3 prostate it was -85.3% (active); in the assay on UACC-62 melanoma, -85.8% (active); in the assay with SK-MEL-2 melanoma, -95.8% (active); in the assay on SN12C renal it was -85.7% (active); in the assay with UO-31 renal, -97.7% (active). The growth is -91.8% (active) in the assay with TK-10 renal; -100% (active) in the assay with ACHN renal; -82.9% (active) in the assay with A498 renal; -86.4% (active) in the assay with OVCAR-5 ovarian; -80% (active) with OVCAR-3 ovarian; -22.2% (active) in the assay on HS 578T breast. Also, the growth is -48.5% (active) with NCI/ADR-RES ovarian and -90.4% (active) in the assay with BT-549 breast.

Turning to `Cn1cc(-c2nnc(N)nc2-c2c[nH]c3ccc(F)cc23)c2cc(Br)cnc21`, the growth in the assay with 786-0 renal was 48%; in the assay with MALME-3M melanoma, 106%; with MDA-MB-231 breast, 56.1%; in the assay on SF-268 CNS, 60.1%; in the assay with SF-295 CNS, 41%; in the assay with UACC-257 melanoma it was 99.6%. Further, the growth in the assay with U251 CNS is 57.1%; in the assay on PC-3 prostate it was 56.8%; in the assay on UACC-62 melanoma it was 50.8%; in the assay with SK-MEL-2 melanoma, 71%; in the assay with SN12C renal, 72.3%; with UO-31 renal it was 43.1%. For the same compound, the growth is 45.5% with TK-10 renal; 47% in the assay with ACHN renal; 47.1% with A498 renal; 83.3% in the assay with OVCAR-5 ovarian; 57.5% in the assay on OVCAR-3 ovarian; 52% with HS 578T breast. In addition, the growth with NCI/ADR-RES ovarian is 68.1%; with BT-549 breast it was 51.1%.

On to `COc1cc2oc(-c3cccc(C(=O)Nc4ccc(Cl)cc4)c3)cc(=O)c2c(OCCNC(=O)[C@@H](N)CO)c1OC`, for which the growth in the assay on 786-0 renal was 48.4%; in the assay with MALME-3M melanoma, -56.9% (active); in the assay with MDA-MB-231 breast it was 3.78% (active); in the assay on SF-268 CNS, 69.9%; with SF-295 CNS it was 99.4%; in the assay on UACC-257 melanoma, -67.8% (active). Moreover, the growth with U251 CNS is -82.6% (active); with PC-3 prostate, 48.3%; with UACC-62 melanoma, 38.8%; in the assay with SK-MEL-2 melanoma it was 78.5%; in the assay on SN12C renal, 43.9%; in the assay on UO-31 renal, 91.1%. For the same compound, the growth in the assay with TK-10 renal is 138%; in the assay with ACHN renal, 99.4%; with A498 renal, 177%; in the assay on OVCAR-5 ovarian it was 60.9%; with OVCAR-3 ovarian, 89.5%; with HS 578T breast, 53.8%. The growth with NCI/ADR-RES ovarian was 102%; with BT-549 breast, 58.9%.

`Fc1ccc(-c2csc(Nc3cccc(Nc4nc(-c5ccc(F)cc5)cs4)c3)n2)cc1`: the growth with 786-0 renal is 68.8%; with MALME-3M melanoma, 83%; in the assay with MDA-MB-231 breast, 64.6%; in the assay on SF-268 CNS it was 57.9%; with SF-295 CNS, 90.4%; with UACC-257 melanoma, 74.6%. For the same compound, the growth in the assay on U251 CNS was 62.7%; with PC-3 prostate it was 35.2%; in the assay on UACC-62 melanoma, 57.1%; in the assay on SK-MEL-2 melanoma it was 34.7%; in the assay with SN12C renal it was 47.2%; in the assay with UO-31 renal it was 31.3%. Besides, the growth in the assay with TK-10 renal was 94.5%; in the assay with ACHN renal it was 51.8%; with A498 renal, 78.3%; with OVCAR-5 ovarian, 65.5%; in the assay with OVCAR-3 ovarian it was 57.5%; in the assay with HS 578T breast it was 69.3%. In addition, the figures for the growth with NCI/ADR-RES ovarian and in the assay with BT-549 breast were 63.7% and 64%, respectively.
